# According to publication PMC5540273 (PLoS ONE, 2017):
# Legend:
# Conditions in all cases: concentration: 1 μM, replicates: in singlicate; n = 1
# MAP3K3 = test system: MAP3K3
# MAP3K4 = test system: MAP3K4
# MAP4K2 = test system: MAP4K2
# MAP4K3 = test system: MAP4K3
# MAP4K4 = test system: MAP4K4
# MAP4K5 = test system: MAP4K5
# MAPKAPK2 = test system: MAPKAPK2
# MAPKAPK5 = test system: MAPKAPK5
# MARK1 = test system: MARK1
# MARK2 = test system: MARK2
# MARK3 = test system: MARK3
# MARK4 = test system: MARK4
# MAST1 = test system: MAST1
# MEK1 = test system: T1, MEK1
# T1 construct: gene MAP2K1
# MEK2 = test system: T2, MEK2
# T2 construct: gene MAP2K2
# MEK3 = test system: T3, MEK3
# T3 construct: gene MAP2K3
# MEK4 = test system: T4, MEK4
# T4 construct: gene MAP2K4
# MEK5 = test system: T5, MEK5
# T5 construct: gene MAP2K5
# MEK6 = test system: T6, MEK6
# T6 construct: gene MAP2K6
# MELK = test system: MELK
# 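Further: KINOMEscan kinase panel screen.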
Compound,%Inh (MAP3K3) [%],%Inh (MAP3K4) [%],%Inh (MAP4K2) [%],%Inh (MAP4K3) [%],%Inh (MAP4K4) [%],%Inh (MAP4K5) [%],%Inh (MAPKAPK2) [%],%Inh (MAPKAPK5) [%],%Inh (MARK1) [%],%Inh (MARK2) [%],%Inh (MARK3) [%],%Inh (MARK4) [%],%Inh (MAST1) [%],%Inh (MEK1) [%],%Inh (MEK2) [%],%Inh (MEK3) [%],%Inh (MEK4) [%],%Inh (MEK5) [%],%Inh (MEK6) [%],%Inh (MELK) [%]
Fc1cccc(COc2ccc(Nc3ncnc4sc(-c5ccc[nH]5)cc34)cc2Cl)c1 [GW707818],0,11,7,4,5,3,9,0,12,1,13,14,1,0,0,0,2,27,0,13
O=C(Nc1ccccc1F)NC1CCN(c2ccnc(Nc3ccc(F)cc3)n2)C1 (stereo not shown) [GSK1379722],0,14,0,0,0,0,18,0,0,0,0,0,14,0,0,0,25,12,0,0
CSc1ccc(NC2=C(c3ccccc3Cl)C(=O)NC2=O)cc1 [SB-342411],0,30,0,10,2,6,3,1,3,0,0,13,0,14,3,0,0,5,76,4
COc1cc2c(Nc3cccc(NC(=O)c4ccccc4)c3)ncnc2cc1OCCCN1CCOCC1 [GSK223810],0,18,0,9,0,43,5,0,11,0,0,22,0,0,3,7,4,80,0,15
CNc1nccc(-c2c(-c3ccc(F)cc3)ncn2CCCN2CCOCC2)n1 [SB-222516],0,17,0,0,0,8,0,0,0,9,0,35,20,0,12,15,23,46,0,24
FC(F)(F)c1cc(Nc2nccc(-c3c(-c4ccc(Cl)cc4)nn4ncccc34)n2)ccc1Cl [GW829351],0,0,0,0,0,0,0,0,0,0,0,17,20,6,21,0,0,1,0,0
CS(=O)(=O)CCNCc1ccc(-c2ccc3ncnc(Nc4ccc(OCc5ccccc5)c(Cl)c4)c3c2)o1.Cl [GW574783],0,0,0,1,0,5,16,0,0,0,3,9,23,10,0,3,15,85,0,23
c1ccc(-c2ccc3c(-c4ccnc(Nc5ccc6c(c5)OCCO6)n4)cnn3n2)cc1 [GW818941],0,14,6,4,23,20,5,13,0,0,0,9,8,17,3,0,9,5,0,0
CNc1nccc(-c2c(-c3ccc(F)cc3)ncn2C2CCN(C)CC2)n1 [SB-222903],0,0,0,0,0,0,0,0,0,0,18,16,10,8,26,1,0,37,0,0
NC(=O)c1sc(-n2cnc3ccccc32)cc1OCc1ccccc1F [GSK1024306],0,23,0,0,8,21,0,0,0,0,0,1,11,0,0,0,20,69,0,23
Cl.Cn1ccc(-c2cccc(Nc3ccnc4cc(-c5nccs5)ccc34)c2)n1 [GW525701],0,10,14,0,20,0,21,0,28,100,0,0,12,0,0,0,8,86,0,0
